{
  "source": "ChEMBL document CHEMBL2218924",
  "about": "“A broad activity screen in support of a chemogenomic map for kinase signalling research and drug discovery” (Biochem J, 2013)",
  "key": {"[1]": {"biological_target": "Tyrosine-protein kinase SYK (Homo sapiens) (UniProt P43405)", "conditions": "at 10 µM"}, "[2]": {"biological_target": "T1, Mitogen-activated protein kinase kinase kinase 7 (Homo sapiens) (UniProt O43318)", "T1 sequence (whole entry)": "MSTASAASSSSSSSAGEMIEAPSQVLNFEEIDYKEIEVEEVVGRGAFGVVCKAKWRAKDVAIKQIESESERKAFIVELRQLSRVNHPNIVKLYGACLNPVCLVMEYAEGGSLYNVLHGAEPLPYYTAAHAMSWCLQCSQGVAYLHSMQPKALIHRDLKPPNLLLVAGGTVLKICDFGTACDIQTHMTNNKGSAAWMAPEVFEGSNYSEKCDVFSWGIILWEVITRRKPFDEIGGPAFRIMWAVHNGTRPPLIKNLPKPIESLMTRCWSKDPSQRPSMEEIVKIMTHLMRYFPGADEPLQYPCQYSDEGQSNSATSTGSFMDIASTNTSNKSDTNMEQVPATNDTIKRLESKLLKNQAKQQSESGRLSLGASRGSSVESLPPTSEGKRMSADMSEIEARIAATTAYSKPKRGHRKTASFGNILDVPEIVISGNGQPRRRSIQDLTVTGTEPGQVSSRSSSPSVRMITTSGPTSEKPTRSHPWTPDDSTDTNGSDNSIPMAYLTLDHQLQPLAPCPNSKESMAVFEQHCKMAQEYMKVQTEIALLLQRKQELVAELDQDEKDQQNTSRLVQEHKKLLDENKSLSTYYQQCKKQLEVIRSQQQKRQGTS", "conditions": "at 1 µM"}, "[3]": {"biological_target": "T1, Mitogen-activated protein kinase kinase kinase 7 (Homo sapiens)", "conditions": "at 10 µM"}, "[4]": {"biological_target": "T2, Serine/threonine-protein kinase TAO1 (Homo sapiens) (UniProt Q7L7X3)", "T2 sequence (whole entry)": "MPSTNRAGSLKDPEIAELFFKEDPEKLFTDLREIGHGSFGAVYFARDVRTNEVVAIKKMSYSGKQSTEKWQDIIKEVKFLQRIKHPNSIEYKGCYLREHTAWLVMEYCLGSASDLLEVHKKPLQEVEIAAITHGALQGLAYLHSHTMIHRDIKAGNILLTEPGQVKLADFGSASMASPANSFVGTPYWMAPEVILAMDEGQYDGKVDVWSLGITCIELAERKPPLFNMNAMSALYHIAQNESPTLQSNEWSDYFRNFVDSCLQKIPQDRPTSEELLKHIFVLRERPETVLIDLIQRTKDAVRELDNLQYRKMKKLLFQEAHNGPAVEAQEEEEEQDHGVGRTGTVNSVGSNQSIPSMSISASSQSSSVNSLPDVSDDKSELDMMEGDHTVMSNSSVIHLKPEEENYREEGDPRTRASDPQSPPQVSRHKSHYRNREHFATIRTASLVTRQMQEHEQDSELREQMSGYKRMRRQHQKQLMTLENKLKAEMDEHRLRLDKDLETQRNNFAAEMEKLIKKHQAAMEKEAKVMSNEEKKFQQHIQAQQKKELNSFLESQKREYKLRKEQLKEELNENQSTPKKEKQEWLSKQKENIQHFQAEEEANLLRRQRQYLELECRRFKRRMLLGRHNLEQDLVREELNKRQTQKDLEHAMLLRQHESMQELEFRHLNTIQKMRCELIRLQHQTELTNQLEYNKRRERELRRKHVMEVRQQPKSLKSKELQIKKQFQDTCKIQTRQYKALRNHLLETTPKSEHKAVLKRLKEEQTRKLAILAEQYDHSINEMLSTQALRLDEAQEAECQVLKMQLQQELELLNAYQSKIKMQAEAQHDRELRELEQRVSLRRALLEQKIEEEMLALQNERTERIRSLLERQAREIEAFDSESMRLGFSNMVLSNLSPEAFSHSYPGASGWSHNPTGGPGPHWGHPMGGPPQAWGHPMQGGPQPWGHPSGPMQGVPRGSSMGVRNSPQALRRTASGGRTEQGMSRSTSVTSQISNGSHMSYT", "conditions": "at 1 µM"}, "[5]": {"biological_target": "T2, Serine/threonine-protein kinase TAO1 (Homo sapiens)", "conditions": "at 10 µM"}, "[6]": {"biological_target": "T3, Serine/threonine-protein kinase TAO2 (Homo sapiens) (UniProt Q9UL54)", "T3 sequence (whole entry)": "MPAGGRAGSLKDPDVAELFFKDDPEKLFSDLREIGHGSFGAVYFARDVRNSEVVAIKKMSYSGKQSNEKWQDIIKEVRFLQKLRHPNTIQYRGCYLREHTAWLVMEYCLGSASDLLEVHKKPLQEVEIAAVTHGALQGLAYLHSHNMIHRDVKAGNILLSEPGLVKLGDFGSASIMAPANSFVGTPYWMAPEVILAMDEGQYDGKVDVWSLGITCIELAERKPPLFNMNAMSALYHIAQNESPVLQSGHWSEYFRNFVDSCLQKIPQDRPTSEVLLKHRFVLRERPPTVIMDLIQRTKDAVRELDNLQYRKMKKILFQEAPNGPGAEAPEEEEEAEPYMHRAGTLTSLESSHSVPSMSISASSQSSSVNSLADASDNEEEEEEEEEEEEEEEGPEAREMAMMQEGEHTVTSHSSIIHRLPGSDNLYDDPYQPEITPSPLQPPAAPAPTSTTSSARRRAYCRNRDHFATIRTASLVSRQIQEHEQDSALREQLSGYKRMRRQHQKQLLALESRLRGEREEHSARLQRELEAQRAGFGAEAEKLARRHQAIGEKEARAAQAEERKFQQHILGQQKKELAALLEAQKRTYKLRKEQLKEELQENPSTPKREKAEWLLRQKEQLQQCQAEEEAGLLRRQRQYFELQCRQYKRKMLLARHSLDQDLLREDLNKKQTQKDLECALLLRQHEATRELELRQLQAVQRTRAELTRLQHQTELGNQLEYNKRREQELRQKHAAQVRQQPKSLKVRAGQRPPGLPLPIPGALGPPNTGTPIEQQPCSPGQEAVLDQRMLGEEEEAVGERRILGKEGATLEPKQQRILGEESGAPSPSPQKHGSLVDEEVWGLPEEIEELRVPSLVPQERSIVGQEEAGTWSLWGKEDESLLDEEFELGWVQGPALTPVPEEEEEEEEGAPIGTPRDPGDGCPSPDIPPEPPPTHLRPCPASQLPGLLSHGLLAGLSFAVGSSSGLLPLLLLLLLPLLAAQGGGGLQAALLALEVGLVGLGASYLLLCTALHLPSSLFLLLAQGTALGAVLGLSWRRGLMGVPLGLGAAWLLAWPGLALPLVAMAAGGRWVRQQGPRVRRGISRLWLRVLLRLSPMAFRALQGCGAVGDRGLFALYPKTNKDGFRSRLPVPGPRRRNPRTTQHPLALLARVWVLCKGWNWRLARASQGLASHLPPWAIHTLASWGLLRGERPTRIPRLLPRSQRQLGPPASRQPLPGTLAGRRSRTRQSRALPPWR", "conditions": "at 1 µM"}, "[7]": {"biological_target": "T3, Serine/threonine-protein kinase TAO2 (Homo sapiens)", "conditions": "at 10 µM"}, "[8]": {"biological_target": "T4, Serine/threonine-protein kinase TAO3 (Homo sapiens) (UniProt Q9H2K8)", "T4 sequence (whole entry)": "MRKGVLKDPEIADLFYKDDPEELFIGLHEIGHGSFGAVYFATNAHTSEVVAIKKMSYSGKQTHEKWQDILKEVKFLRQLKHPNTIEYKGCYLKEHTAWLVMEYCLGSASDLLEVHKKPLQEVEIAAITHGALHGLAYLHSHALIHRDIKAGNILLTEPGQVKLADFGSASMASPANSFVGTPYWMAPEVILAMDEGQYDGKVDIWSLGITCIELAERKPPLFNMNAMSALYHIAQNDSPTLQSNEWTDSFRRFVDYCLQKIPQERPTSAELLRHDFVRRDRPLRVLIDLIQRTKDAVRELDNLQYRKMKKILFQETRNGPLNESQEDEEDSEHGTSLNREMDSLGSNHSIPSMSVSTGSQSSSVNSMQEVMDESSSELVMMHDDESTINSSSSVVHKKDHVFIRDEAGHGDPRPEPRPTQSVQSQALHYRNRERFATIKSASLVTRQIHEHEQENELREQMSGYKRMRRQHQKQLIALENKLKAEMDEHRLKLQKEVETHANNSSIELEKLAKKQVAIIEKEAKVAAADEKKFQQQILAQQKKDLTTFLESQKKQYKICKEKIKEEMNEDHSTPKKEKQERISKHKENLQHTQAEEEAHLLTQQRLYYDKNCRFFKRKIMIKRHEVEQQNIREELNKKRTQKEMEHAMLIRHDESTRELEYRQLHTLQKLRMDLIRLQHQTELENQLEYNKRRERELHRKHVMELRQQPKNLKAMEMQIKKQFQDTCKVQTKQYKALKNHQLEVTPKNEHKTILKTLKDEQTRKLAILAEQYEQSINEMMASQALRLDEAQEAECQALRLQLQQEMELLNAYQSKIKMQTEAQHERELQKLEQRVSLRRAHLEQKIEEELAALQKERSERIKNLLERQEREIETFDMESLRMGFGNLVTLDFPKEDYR", "conditions": "at 1 µM"}, "[9]": {"biological_target": "T4, Serine/threonine-protein kinase TAO3 (Homo sapiens)", "conditions": "at 10 µM"}, "[10]": {"biological_target": "T5, Serine/threonine-protein kinase TBK1 (Homo sapiens) (UniProt Q9UHD2)", "T5 sequence (whole entry)": "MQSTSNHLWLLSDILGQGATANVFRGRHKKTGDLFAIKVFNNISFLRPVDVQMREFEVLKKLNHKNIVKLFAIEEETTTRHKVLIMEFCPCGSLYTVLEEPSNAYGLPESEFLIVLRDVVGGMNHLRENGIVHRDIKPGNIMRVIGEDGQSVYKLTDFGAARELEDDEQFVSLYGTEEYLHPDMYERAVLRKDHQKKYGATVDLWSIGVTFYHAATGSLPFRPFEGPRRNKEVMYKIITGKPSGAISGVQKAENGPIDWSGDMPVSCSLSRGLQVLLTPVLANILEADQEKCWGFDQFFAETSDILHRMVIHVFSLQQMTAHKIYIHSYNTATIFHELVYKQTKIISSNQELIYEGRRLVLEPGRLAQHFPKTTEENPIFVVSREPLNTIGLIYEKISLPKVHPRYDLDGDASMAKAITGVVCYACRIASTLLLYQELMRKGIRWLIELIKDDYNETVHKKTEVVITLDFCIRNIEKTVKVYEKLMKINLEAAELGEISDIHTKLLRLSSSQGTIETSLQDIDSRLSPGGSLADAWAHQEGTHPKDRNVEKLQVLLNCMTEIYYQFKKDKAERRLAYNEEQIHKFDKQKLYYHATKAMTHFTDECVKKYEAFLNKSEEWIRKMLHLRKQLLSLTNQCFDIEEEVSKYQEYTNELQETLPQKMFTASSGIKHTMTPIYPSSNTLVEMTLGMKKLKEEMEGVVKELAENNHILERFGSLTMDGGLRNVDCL", "conditions": "at 1 µM"}},
  "data": [
    {"smiles": "CO[C@H]1C[C@@H]2CC[C@@H](C)[C@@](O)(O2)C(=O)C(=O)N2CCCC[C@H]2C(=O)O[C@H]([C@H](C)C[C@@H]2CC[C@@H](O)[C@H](OC)C2)CC(=O)[C@H](C)/C=C(\\C)[C@@H](O)[C@@H](OC)C(=O)[C@H](C)C[C@H](C)/C=C/C=C/C=C/1C", "values": [
      {"measurement": "residual activity", "setting": "[1]", "value": 78, "unit": "%"},
      {"measurement": "residual activity", "setting": "[2]", "value": 89, "unit": "%"},
      {"measurement": "residual activity", "setting": "[3]", "value": 82, "unit": "%"},
      {"measurement": "residual activity", "setting": "[4]", "value": 102, "unit": "%"},
      {"measurement": "residual activity", "setting": "[5]", "value": 87, "unit": "%"},
      {"measurement": "residual activity", "setting": "[6]", "value": 99, "unit": "%"},
      {"measurement": "residual activity", "setting": "[7]", "value": 96, "unit": "%"},
      {"measurement": "residual activity", "setting": "[8]", "value": 97, "unit": "%"},
      {"measurement": "residual activity", "setting": "[9]", "value": 85, "unit": "%"},
      {"measurement": "residual activity", "setting": "[10]", "value": 63, "unit": "%"}
    ]}
  ]
}
